Calb FLC = affects C. albicans growth with fluconazole; C. albicans CaCi-2 (fluconazole-resistant clinical isolate) + fluconazole, Alamar Blue growth, 48 h; growth inhibition, % (test concentration not listed); 0.57% of 300,000 active;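 active = growth inhibition above about 58% in most replicates, limit read from the data, passing the limit was not always enough; inconclusive = exactly half the replicates above a set limit; inactive = most replicates below a set limit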;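 also: all wells also contain fluconazole at 8 µg/ml as a sub-toxic cotreatment; 0% = median of DMSO wells and 100% = median of geldanamycin control wells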
Cardio protect = myocardial damage modulation in H9c2 cells; AID 588492; 0.63% of 360,000 active; protection from H2O2 cell death, % at 20 µM; H9c2 cardiomyocytes, H2O2 injury protection, ATPLite, 2 h;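 active = compounds giving at least 50% protection of heart cells from peroxide-induced death in the single-dose screen, raw or plate-pattern-corrected value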;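 also: 0% = DMSO wells with peroxide and 100% = DMSO wells without peroxide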
Efflux pump inh = blocks antifungal efflux pumps in multiplex yeast assay; S. cerevisiae Candida pump triplex, Nile Red efflux; inhibition, % at 10 µM; AID 485275; 0.44% of 330,000 active;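 active = plate passing quality check with inhibition over a set limit, or well fluorescence over plate mean plus 4 SD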;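 also: Nile Red retained in pooled yeast measured as flow cytometry median fluorescence; 0% = buffer negative control and 100% = Enniatin B positive control; higher means more Nile Red kept so more efflux inhibition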
PHOSPHO1 block = inhibitors of human PHOSPHO1 phosphatase; Q8TCT1; recombinant PHOSPHO1, absorbance phosphatase assay; inhibition, % at 13.3 µM; 1.1% of 290,000 active; AID 1565; in the data active = inhibition above about 60%
Cl transport mod = KCC2 (human) Cl- transport modulation | Q9H2X9 | KCC2 cells, thallium flux FluoZin-2 fluorescence | B-score of Tl+ flux slope (higher = more flux/activation; lower = inhibition) at 10 µM | 2.2% of 190,000 active | AID 1456;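 active = thallium flux slope and its plate-corrected score both differing from the plate sample mean at a set confidence after two filtering rounds, in either direction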;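 also: slope of fluorescence scaled to starting intensity during 10 to 20 s after thallium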
Target sequence (Q9H2X9 whole entry, looked up): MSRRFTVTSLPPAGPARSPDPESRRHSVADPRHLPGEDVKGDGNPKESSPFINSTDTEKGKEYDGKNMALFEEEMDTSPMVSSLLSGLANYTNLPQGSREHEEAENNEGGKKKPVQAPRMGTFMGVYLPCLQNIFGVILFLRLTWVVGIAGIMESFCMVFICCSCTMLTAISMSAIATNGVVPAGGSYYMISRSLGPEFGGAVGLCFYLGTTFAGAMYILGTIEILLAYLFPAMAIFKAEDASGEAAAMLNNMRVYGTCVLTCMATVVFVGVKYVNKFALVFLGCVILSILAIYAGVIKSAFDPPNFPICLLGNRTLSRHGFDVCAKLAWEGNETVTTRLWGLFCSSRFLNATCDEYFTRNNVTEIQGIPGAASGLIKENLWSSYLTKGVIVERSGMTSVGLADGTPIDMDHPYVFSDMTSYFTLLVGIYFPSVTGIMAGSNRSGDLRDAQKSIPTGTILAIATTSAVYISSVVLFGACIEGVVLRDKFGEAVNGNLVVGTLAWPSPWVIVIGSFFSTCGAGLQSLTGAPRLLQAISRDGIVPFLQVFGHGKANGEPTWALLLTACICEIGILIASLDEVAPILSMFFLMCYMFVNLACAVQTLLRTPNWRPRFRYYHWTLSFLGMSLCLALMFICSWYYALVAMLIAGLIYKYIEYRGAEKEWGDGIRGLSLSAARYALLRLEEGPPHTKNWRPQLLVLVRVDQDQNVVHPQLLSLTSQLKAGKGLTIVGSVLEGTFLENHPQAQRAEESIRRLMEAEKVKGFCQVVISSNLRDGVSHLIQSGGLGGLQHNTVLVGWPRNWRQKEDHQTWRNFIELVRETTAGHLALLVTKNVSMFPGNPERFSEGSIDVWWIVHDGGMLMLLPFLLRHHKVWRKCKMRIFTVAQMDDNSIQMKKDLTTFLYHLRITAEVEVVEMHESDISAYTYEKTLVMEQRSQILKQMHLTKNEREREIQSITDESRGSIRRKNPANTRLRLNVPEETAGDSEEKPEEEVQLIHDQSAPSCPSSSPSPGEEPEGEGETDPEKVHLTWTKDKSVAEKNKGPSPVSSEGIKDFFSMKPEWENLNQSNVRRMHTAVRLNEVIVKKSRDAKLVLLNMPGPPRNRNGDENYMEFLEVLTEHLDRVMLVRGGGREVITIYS
KCC2 secondary = KCC2 (human) modulation, secondary assay | normalised thallium flux (F/F0 slope) at 10 µM | shares compounds with Cl transport mod | 15% of 3,700 active | HEK293-KCC2, thallium flux, FluoZin2 fluorescence; hits give high values;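 active = thallium flux slope above the same plate's solvent-only control mean plus 3 SD; inconclusive = the two replicate wells disagree; inactive = no significant difference from solvent-only control wells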
KCC2 bumet counter = thallium flux persisting under bumetanide in KCC2 cells, counter-screen secondary assay; shares compounds with Cl transport mod; HEK293-KCC2 + bumetanide/ouabain, thallium flux FluoZin2; hits give high values; normalized thallium flux at 10 µM; 49% of 3,700 active;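 active = thallium entry rate above the same plate's blocked-transporter control wells by more than 3 SD; inconclusive = the two repeat wells disagree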;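 also: raw slope of fluorescence over initial fluorescence between 10 and 20 s after thallium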
KCC2 sec2 = confirmation of human KCC2 transport modulators; 23% of 3,700 active; HEK293-KCC2, thallium flux FluoZin2 fluorescence; actives lie on both sides; F/F0 rise rate, 10–20 s post-thallium; normalized thallium flux at 10 µM; shares compounds with Cl transport mod;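 active = thallium flux slope more than 3 SD above or below the plate's solvent-only control mean, mostly below; inconclusive = the two repeat wells disagreed; inactive = no significant shift from solvent-only controls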;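 also: raw slope with 0.1% DMSO as baseline and bumetanide as block control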
HEK293 Tl flux = parental HEK flux effect, counter-screen | 46% of 3,700 active | HEK293 parental cells, thallium flux FluoZin2, ouabain; baseline-ratio fluorescence slope, 10–20 s after thallium | thallium flux rate (normalised fluorescence) at 10 µM | shares compounds with Cl transport mod;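 active = thallium flux rate significantly above the same plate's solvent-only control wells, beyond their mean plus 3 SD; inconclusive = the two replicate wells gave conflicting results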
KCC2 retest ouab = confirmation of human KCC2 modulators with ouabain; shares compounds with Cl transport mod; HEK293-KCC2, thallium flux FluoZin2 fluorescence; bidirectional: low = inhibitor, high = activator; raw Tl+ flux slope (below DMSO = inhibition, above = activation) at 10 µM; 48% of 3,700 active;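 active = thallium flux slope beyond 3 SD from same-plate DMSO control mean in most replicates, usually higher, sometimes lower; inconclusive = repeat tests gave conflicting results; inactive = no significant difference from controls in most replicates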;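 also: slope of initial-normalized fluorescence between seconds 10 and 20 after thallium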
HEK counter2 = acts in parental HEK cells, second KCC2 counter-screen | HEK293 parental, thallium flux FluoZin-2 fluorescence slope | 33% of 3,700 active | shares compounds with Cl transport mod | AID 1718 | thallium flux slope at 10 µM;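 active = thallium flux slope above the same plate's solvent-control mean plus 3 SD in both duplicate wells; inconclusive = duplicate wells that disagreed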;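 also: run without ouabain in cells lacking the KCC2 cotransporter; slope of fluorescence scaled to its starting value between 10 and 20 s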
The depositor's hits bear a star; ? = inconclusive; · = no result given. Sampled rows, rich in hits. Any-hit rate of the full collection: about 3.3%.

SMILES	Calb FLC	Cardio protect	Efflux pump inh	PHOSPHO1 block	Cl transport mod	KCC2 secondary	KCC2 bumet counter	KCC2 sec2	HEK293 Tl flux	KCC2 retest ouab	HEK counter2
O=C(CS(=O)(=O)c1ccccc1)Nc1ncc([N+](=O)[O-])s1	0	-5	0	28	·	·	·	·	·	·	·
Cc1nc2nc(C)c(NS(=O)(=O)c3ccc(Cl)cc3)c(=O)n2[nH]1	1	1	0	8	·	·	·	·	·	·	·
O=C(c1cccnc1Cl)N1CCOCC1	-18	5	0	-14	1.1	·	·	·	·	·	·
CC(C)N1CCC1(C)C(=O)Nc1ccc2cn[nH]c2c1 (centres undefined)	·	6	·	·	·	·	·	·	·	·	·
CN=c1scc(-c2ccccc2F)n1/N=C(\C)c1cccnc1	-2	-19	0	-11	-3.9*	0.007	0.0048	?	0.0077	?	0.011
O=C(COc1ccccc1)NC(=S)Nc1ccc(Br)cn1	34	4	0	-6	85*	0.0071	0.045*	0.048*	0.053*	0.052*	0.041*
O=C(CO/N=C/c1c(Cl)cccc1Cl)NNC(=O)c1ccc(Cl)cc1	4	7	0	23	6.7*	0.0097	0.013*	0.034	?	0.021	0.012
Cc1cc(/C=C2\NC(=S)N(C)C2=O)ccc1N1CCCC1	16	-1	0	-80	6.4*	0.0072	0.012*	?	?	0.016	0.01
S=C(NCCc1ccccc1)N/N=C/c1ccc(Cl)cc1	-9	8	0	22	0.46	·	·	·	·	·	·
COn1c(=S)[nH]c2ccccc2c1=O	·	-4	0	42	·	·	·	·	·	·	·
Cc1c(C)c2ccc(OC(C)C(=O)NC3CCN(Cc4ccccc4)CC3)cc2oc1=O (centres undefined)	-2	-4	0	53	·	·	·	·	·	·	·
CC(=O)c1cccc(NC(=S)NC(=O)Cc2ccccc2)c1	17	-5	0	8	6.2*	0.0079	0.0091*	?	0.01*	0.02	?
COc1ccc(C(=S)NCS(=O)(=O)c2ccc(C)cc2)cc1	-4	-2	0	-15	1.2	·	·	·	·	·	·
COCCn1c(SCC(=O)Nc2nnc(C)s2)nnc1-c1c[nH]c2ccccc12	28	12	0	13	0.23	·	·	·	·	·	·
O=C(NC(=S)NCCN1CCOCC1)c1ccc(Cl)cc1Cl	10	2	0	43	-0.21	·	·	·	·	·	·
O=C(NC(=S)Nc1ccc(N2CCOCC2)c(Cl)c1)c1cccs1	-4	-10	0	33	·	0.025*	0.058*	?	0.017*	0.028*	0.017*
O=C(COc1cccc(Br)c1)NN=C1c2ccccc2-c2ccccc21	-36	6	-1	-19	1.5	·	·	·	·	·	·
CN(Cc1ncc[nH]1)C(=O)CC1C(=O)NCCN1Cc1c(F)cccc1Cl (centres undefined)	8	-5	0	-9	0.038	·	·	·	·	·	·
CCc1cc2c(cc3c(=O)n(CC(=O)N4CCN(c5ccccn5)CC4)nc(CC)n32)s1	-2	15	0	5	·	0.0077	0.0045	0.03	0.0073	0.016	0.0097
CN(CC(=O)Nc1ccccc1N1CCCC1)S(=O)(=O)c1ccc(F)cc1	-2	2	0	·	·	·	·	·	·	·	·
Cc1ccc(-c2ccc(/C=N/NC(N)=S)o2)cc1	-3	-5	0	-98	5*	0.0062	0.012*	0.033	0.01*	?	?
CN1c2ccccc2C(O)=C(C(=S)Nc2ccc(Cl)cc2)S1(=O)=O	16	-13	0	36	·	0.0065	0.021*	0.035	0.017*	?	0.021*
COc1ccc(CNC(=O)C(=O)NCC2OCCN2S(=O)(=O)c2ccc(F)cc2)cc1 (centres undefined)	5	3	0	40	·	·	·	·	·	·	·
O=C(Nc1ccccc1C(=O)Nc1nnc(C(F)(F)F)s1)c1ccccc1	-13	-13	0	34	3.2*	?	0.022*	0.033	?	0.019	0.011
O=C(OCC(=O)N1CCC(c2ccccc2)=N1)c1ccc(Cl)s1	·	8	0	·	·	·	·	·	·	·	·
SMILES	Calb FLC	Cardio protect	Efflux pump inh	PHOSPHO1 block	Cl transport mod	KCC2 secondary	KCC2 bumet counter	KCC2 sec2	HEK293 Tl flux	KCC2 retest ouab	HEK counter2
COc1ccc(N2CCN(CC(=O)Nc3ccc(-n4cnnn4)cc3)CC2)cc1	-6	4	0	-20	1.2	·	·	·	·	·	·
CN1C(=O)S/C(=C\c2ccccc2OCc2ccc(C(=O)O)cc2)C1=O	1	3	0	-31	-2.4	·	·	·	·	·	·
CCOC(=O)N=Nc1c(O)n(Cc2ccccc2)c2ccccc12	?	-4	0	5	6.9*	0.0057	0.013*	0.034	0.012*	0.023	0.014*
COC(=O)c1ccc(Cn2c(O)c(N=NC(N)=S)c3ccccc32)o1	1	18	0	42	7.1*	?	0.03*	0.035	0.016*	0.027	?
COC(=O)c1cc(OC)c(OC)cc1NC(=S)N1CCCCC1	5	4	0	8	-3.9*	0.0062	0.005	0.031	0.0074	0.02	0.011
CN(CC(=O)N(CCO)Cc1ccccc1)S(=O)(=O)c1ccc2c(c1)c(=O)n(C)c(=O)n2C	0	-3	0	38	·	·	·	·	·	·	·
COc1ccc2nc(N=Nc3c(O)ccc4ccccc34)sc2c1	-3	·	·	-2	14*	0.013*	0.05*	0.036	0.025*	0.034*	0.016*
COc1ccc(Cl)cc1C(=O)Nc1ccncc1	36	0	0	13	·	·	·	·	·	·	·
CCOC(=O)Cc1csc(NC(=O)c2ccc(Br)s2)n1	7	·	0	-34	0.28	·	·	·	·	·	·
CCCn1c(N2CCN(CC(=O)c3c(C)n(C)c4ccccc34)CC2)nc2c1c(=O)[nH]c(=O)n2C	-5	27	1	4	·	·	·	·	·	·	·
CC1Cc2ccccc2N1Cc1nc2scc(-c3cccs3)c2c(=O)[nH]1 (centres undefined)	2	6	0	88*	3.9*	0.0079	0.0094*	0.029	0.0072	0.021	0.0093

Source: PubChem (several laboratories)
